Measurements from PubChem BioAssay AID1159580 (chemical genetic matrix, 2015).
Out of some 5,500 compounds screened, about 2,000 (36%) were called active. Another 18% or so got no clear call; they are omitted. No stated cut-off is given here; in the data, active means normalized growth mostly below about 0.91 (no sharp cut-off); inconclusive means no clear call, values can overlap the other calls; inactive means mostly above about 0.92. This is one part of the list.

Experiment: chemical genetic growth profiling, strain panel (AID 1159580);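 further: tested at 20 µM; growth read once vehicle control cultures reached saturation at 30 °C; 1 = growth at the plate median or of vehicle wells; lower values mean less growth of the strain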
Conditions: S. cerevisiae deletion strains, growth OD

Measured: normalized growth

CC(=O)NC1C(O)OC(COS(=O)(=O)O)C(OC2OC(C(=O)O)C(OC3OC(CO)C(OC4OC(C(=O)O)C(O)C(O)C4OS(=O)(=O)O)C(OS(=O)(=O)O)C3NS(=O)(=O)O)C(O)C2OS(=O)(=O)O)C1O (stereo not drawn)
inactive: locus YAL021C, strain ccr4, active compounds read low 0.991 | locus YAL026C, strain drs2, active compounds read low 0.974 | locus YAL030W, strain snc1, active compounds read low 0.988 | locus YBL061C, strain skt5, active compounds read low 0.964 | locus YBR009C, strain hhf1, active compounds read low 0.989 | locus YBR023C, strain chs3, active compounds read low 0.971 | locus YBR171W, strain sec66, active compounds read low 0.957 | locus YBR231C, strain swc5, active compounds read low 0.991 | locus YBR279W, strain paf1, active compounds read low 0.981 | locus YCL011C, strain gbp2, active compounds read low 0.976 | locus YCL016C, strain dcc1, active compounds read low 0.971 | locus YCL061C, strain MRC1, active compounds read low 0.978 | locus YCL069W, strain vba3, active compounds read low 0.976 | locus YCR088W, strain abp1, active compounds read low 0.974 | locus YDL005C, strain med2, active compounds read low 0.978 | locus YDL040C, strain nat1, active compounds read low 0.973 | locus YDR001C, strain nth1, active compounds read low 0.976 | locus YDR069C, strain doa4, active compounds read low 0.978 | locus YDR137W, strain rgp1, active compounds read low 0.92 | locus YDR159W, strain sac3, active compounds read low 0.992 | locus YDR195W, strain ref2 0.965 | locus YDR297W, strain sur2, active compounds read low 0.981 | locus YDR334W, strain swr1, active compounds read low 0.96 | locus YDR335W, strain msn5, active compounds read low 0.978 | locus YDR392W, strain spt3, active compounds read low 0.979 | locus YEL003W, strain gim4, active compounds read low 0.978 | locus YEL037C, strain rad23, active compounds read low 0.978 | locus YEL061C, strain CIN8 (second series), active compounds read low 0.976 | locus YER015W, strain faa2, active compounds read low 0.986 | locus YER016W, strain bim1, active compounds read low 0.982 | locus YER111C, strain swi4, active compounds read low 0.968 | locus YER155C, strain BEM2 (second series), active compounds read low 0.975 | locus YFR010W, strain ubp6, active compounds read low 0.968 | locus YGL167C, strain pmr1, active compounds read low 0.97 | locus YGL173C, strain kem1, active compounds read low 0.966 | locus YGL227W, strain vid30, active compounds read low 0.975 | locus YGL240W, strain doc1, active compounds read low 0.996 | locus YGL253W, strain hxk2, active compounds read low 0.994 | locus YHR013C, strain ard1, active compounds read low 0.947 | locus YHR027C, strain rpn1, active compounds read low 0.979 | locus YHR142W, strain chs7, active compounds read low 0.957 | locus YJL092W, strain hpr5, active compounds read low 0.976 | locus YJL095W, strain BCK1 (second series), active compounds read low 0.979 | locus YJL115W, strain asf1, active compounds read low 0.967 | locus YJL129C, strain trk1, active compounds read low 0.986 | locus YJL154C, strain vps35, active compounds read low 0.974 | locus YJL164C, strain tpk1, active compounds read low 0.979 | locus YJL166W, strain qcr8, active compounds read low 0.982 | locus YJL187C, strain SWE1, active compounds read low 0.978 | locus YKL160W, strain elf1, active compounds read low 0.976 | locus YKR026C, strain gcn3, active compounds read low 0.978 | locus YKR091W, strain srl3, active compounds read low 0.984 | locus YLL001W, strain dnm1, active compounds read low 0.975 | locus YLL026W, active compounds read low 0.981 | locus YLL041C, strain sdh2, active compounds read low 0.982 | locus YLR027C, strain aat2, active compounds read low 0.982 | locus YLR221C, strain rsa3, active compounds read low 0.969 | locus YLR258W, strain gsy2, active compounds read low 0.986 | locus YLR262C, strain YPT6 (second series), active compounds read low 0.977 | locus YLR320W, strain mms22, active compounds read low 0.977 | locus YLR342W, strain FKS1, active compounds read low 0.98 | locus YLR357W, strain rsc2, active compounds read low 0.964 | locus YLR370C, strain arc18, active compounds read low 0.966 | locus YLR384C, strain iki3, active compounds read low 0.963 | locus YML120C, strain ndi1, active compounds read low 0.981 | locus YMR058W, strain fet3, active compounds read low 0.987 | locus YMR125W, strain sto1, active compounds read low 0.981 | locus YMR129W, active compounds read low 0.983 | locus YMR205C, strain PFK2, active compounds read low 0.982 | locus YMR231W, strain pep5, active compounds read low 0.967 | locus YNL071W, strain lat1, active compounds read low 0.983 | locus YNL209W, strain ssb2, active compounds read low 0.975 | locus YNL248C, strain rpa49, active compounds read low 0.98 | locus YNL322C, strain KRE1 (second series), active compounds read low 0.989 | locus YNR049C, strain mso1, active compounds read low 0.987 | locus YOR001W, strain rrp6, active compounds read low 0.97 | locus YOR070C, strain gyp1, active compounds read low 0.978 | locus YOR080W, strain dia2, active compounds read low 0.969 | locus YOR083W, strain WHI5, active compounds read low 0.986 | locus YOR106W, strain vam3, active compounds read low 0.984 | locus YOR265W, strain rbl2, active compounds read low 0.972 | locus YOR270C, strain vph1, active compounds read low 0.952 | locus YOR290C, strain snf2, active compounds read low 0.961 | locus YPL051W, strain arl3, active compounds read low 0.977 | locus YPL078C, strain atp4, active compounds read low 0.97 | locus YPL106C, strain sse1, active compounds read low 0.97 | locus YPL240C, strain hsp82, active compounds read low 0.982

O=c1onc2n1-c1cc(Br)ccc1OC2
active: locus YNL153C, strain GIM3, active compounds read low 0.763
inactive: locus YAL013W, strain DEP1, active compounds read low 0.994 | locus YAL040C, strain CLN3, active compounds read low 0.991 | locus YCL061C, strain MRC1 (second series), active compounds read low 1.01 | locus YDR363W, strain ESC2, active compounds read low 0.995 | locus YER002W, strain NOP16, active compounds read low 1 | locus YGR078C, strain PAC10, active compounds read low 0.952 | locus YJR075W, strain HOC1, active compounds read low 1 | locus YMR263W, strain SAP30, active compounds read low 1.01 | locus YMR307W, strain GAS1, active compounds read low 0.989 | locus YNL175C, strain NOP13, active compounds read low 1 | locus YNL197C, strain WHI3, active compounds read low 1.02 | locus YNL224C, strain SQS1, active compounds read low 1 | locus YNL322C, strain KRE1, active compounds read low 0.998 | locus YOR083W, strain WHI5 (second series), active compounds read low 0.882 | locus YPL241C, strain CIN2, active compounds read low 1
